Only some compounds are listed: those with a hit (about 6.8% of all), similar ones and a draw of the others.
Pf Dd2 inh: P. falciparum Dd2 growth inhibitors, primary screen, SYBR Green fluorescence, single dose replicates. activity change, % at 10 µM. AID 1159554, 2015. 72 h; stronger effect = lower value. actives 2.3% (n = 94,000); in the data active = activity change below about -80%; inconclusive = no clear call, values can overlap the other calls
C diff growth: C. difficile growth inhibitors, primary screen, HTS; growth activity, negative = inhibition, % at 16 µg/mL (by protocol); actives 0.25% (n = 86,000); Clostridium difficile clinical isolate growth, OD600, 24 h; stronger effect = lower value; AID 1259249, 2017;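 active = mean growth activity at or below -80% and every replicate also at or below -80%; inconclusive = mean at or below -80% but some replicate above -80%; inactive = mean growth activity above -80%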
T cruzi growth-1: T. cruzi intracellular proliferation inhibitors, primary screen, cell-based, beta-gal Tulahuen parasites, NIH3T3 host, luminescence; T. cruzi beta-gal in NIH3T3, GalScreen luminescence, 90 h; inhibition, % at 8.34 µM; actives 5.9% (n = 77,000); AID 624255, 2012;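 active = mean inhibition above about 93%, with at least 55% of replicates each passing it, limit read from the data, passing the limit was not always enough; inconclusive = only one of those two conditions holds; inactive = neither condition holds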
T cruzi growth-2: T. cruzi intracellular proliferation inhibitors, confirmation, cell-based, NIH3T3 host, beta-gal parasite, luminescence, cherry-pick. shares compounds with T cruzi growth-1. T. cruzi beta-gal in NIH3T3, GalScreen luminescence, 90 h. inhibition, % at 8.35 µM. actives 72% (n = 5,600). AID 651739, 2012;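 active = mean replicate inhibition above about 95% and at least 55% of replicates individually reaching it, limit read from the data; inconclusive = only one of the two criteria is met; inactive = neither criterion is met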
T cruzi growth-3: inhibitors of intracellular T. cruzi replication, confirmation, NIH3T3 host cells, beta-gal parasites, cherry-pick, set 2; T. cruzi beta-gal in NIH3T3, GalScreen luminescence, 90 h; shares compounds with T cruzi growth-1; inhibition, % at 2.09 µM; actives 21% (n = 5,600);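 active = mean inhibition above about 95%, with at least 55% of replicates also reaching it, limit read from the data; inconclusive = meets just one of the two conditions; inactive = meets neither condition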
3T3 cytotox: cytotoxicity in mouse NIH/3T3 fibroblasts, confirmation, cytotoxicity control for T. cruzi proliferation inhibitor project, cell-based, cherry-pick, single point. shares compounds with T cruzi growth-1. NIH/3T3 viability, CellTiter-Glo ATP luminescence, 90 h. cytotoxicity (signal decrease), % at 8.35 µM. actives 14% (n = 5,600). AID 651742, 2012;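 active = mean signal decrease across replicates above about 35% based on untreated-well scatter, with enough replicates individually passing, limit read from the data; inconclusive = no rule stated though some were filed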
3T3 cytotox 2: NIH/3T3 fibroblast cytotoxicity, confirmation, cytotoxicity control, cell-based, cherry-pick, single point, set 2. shares compounds with T cruzi growth-1. NIH/3T3 viability, CellTiter-Glo ATP luminescence, 90 h. inhibition, % at 24.9 µM. actives 56% (n = 5,600);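 active = mean loss of cell viability signal at or above a set limit, and enough replicates individually reaching it; inconclusive = meets only the mean limit or only the replicate share; inactive = meets neither condition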
A number is an active result; . = inactive; ? = inconclusive; / = no result shown.

SMILES	Pf Dd2 inh	C diff growth	T cruzi growth-1	T cruzi growth-2	T cruzi growth-3	3T3 cytotox	3T3 cytotox 2
COc1ccc(NC(=O)N(C)C[C@@H]2Oc3c(NC(=O)Nc4ccc(C(F)(F)F)cc4)cccc3C(=O)N([C@H](C)CO)C[C@H]2C)cc1	.	.	.	/	/	/	/
C[C@H]1CN([C@@H](C)CO)C(=O)c2cc(NC(=O)Nc3cccc4ccccc34)ccc2O[C@H]1CN(C)Cc1ccc(C(F)(F)F)cc1	.	.	.	/	/	/	/
CNC[C@H]1OCCCC[C@H](C)Oc2ccc(NC(=O)c3ccncc3)cc2C(=O)N([C@@H](C)CO)C[C@@H]1C	.	.	.	/	/	/	/
COCC#Cc1ccc([C@H]2[C@H](CO)N3CCCCN(Cc4cncnc4)C[C@@H]23)cc1	.	.	114.6	98.4	.	.	.
C[C@H]1CN([C@@H](C)CO)C(=O)c2cc(C3=CCCCC3)cnc2O[C@H]1CN(C)Cc1cccc(F)c1	.	.	110	105	.	.	35
CC(C)CC#Cc1ccc2c(c1)O[C@H](CN(C)C(=O)C1CCC1)[C@H](C)CN([C@@H](C)CO)S2(=O)=O	.	.	.	/	/	/	/
C[C@@H]1CN([C@@H](C)CO)C(=O)c2cc(NC(=O)NC3CCCCC3)ccc2O[C@@H](C)CCCCO[C@@H]1CN(C)C(=O)Nc1ccccc1	.	/	.	/	/	/	/
COc1ccc(C#Cc2cnc3c(c2)C(=O)N([C@@H](C)CO)C[C@@H](C)[C@@H](CN(C)C)O3)cc1	.	.	.	/	/	/	/
COc1ccc(NC(=O)Nc2cccc3c2O[C@H](CN(C)Cc2ccc(-c4ccccc4)cc2)[C@H](C)CN([C@@H](C)CO)C3=O)cc1	.	.	.	/	/	/	/
C[C@@H]1CN([C@@H](C)CO)C(=O)Cc2cc(NC(=O)Nc3ccccc3)ccc2O[C@@H]1CN(C)Cc1ccc2c(c1)OCO2	.	.	.	/	/	/	/
C[C@@H]1CN([C@@H](C)CO)C(=O)c2cc(NC(=O)c3ccncc3)ccc2O[C@@H]1CN(C)Cc1ccc(C(=O)Nc2ccccc2N)cc1	.	.	/	/	/	/	/
COc1ccc(CNC(=O)C[C@H]2C[C@H]3c4cc(NC(=O)C5CCC5)ccc4O[C@H]3[C@H](CO)O2)cc1	.	.	.	/	/	/	/
C[C@H](CO)N1C[C@H](C)[C@@H](CN(C)CC2CCOCC2)Oc2ncc(C#C[C@@H](C)O)cc2C1=O	.	.	/	/	/	/	/
COc1ccc(S(=O)(=O)N(C)C[C@H]2OCCCC[C@H](C)Oc3ccc(NC(=O)NC4CCCCC4)cc3C(=O)N([C@@H](C)CO)C[C@@H]2C)cc1	.	.	.	/	/	/	/
COc1ccc(NC(=O)N(C)C[C@@H]2Oc3c(NS(=O)(=O)c4ccc(C)cc4)cccc3C(=O)N([C@H](C)CO)C[C@@H]2C)cc1	.	.	.	/	/	/	/
COc1ccc(CN(C)C[C@H]2Oc3ccc(NS(=O)(=O)c4ccc(C)cc4)cc3CC(=O)N([C@H](C)CO)C[C@@H]2C)cc1	.	.	/	/	/	/	/
O=C(C1CCC1)N1CCCCN2[C@@H](CO)[C@@H](c3ccc(C#CC4CCCC4)cc3)[C@@H]2C1	.	.	.	/	/	/	/
C[C@@H]1CN([C@@H](C)CO)S(=O)(=O)c2ccc(-c3cccc(C#N)c3)cc2O[C@@H]1CN(C)C(=O)c1ccccc1	.	.	109	104	.	54	72
CN(C)Cc1cn(CC[C@@H]2CC[C@@H](NS(=O)(=O)c3ccc(-c4ccccc4)cc3)[C@H](CO)O2)nn1	.	/	.	/	/	/	/
COc1cccc(S(=O)(=O)N(C)C[C@@H]2Oc3ncc(C#CCC(C)C)cc3C(=O)N([C@H](C)CO)C[C@@H]2C)c1	.	.	.	/	/	/	/
CC(C)C#Cc1ccc2c(c1)O[C@H](CN(C)Cc1ccccc1)[C@H](C)CN([C@H](C)CO)S2(=O)=O	.	.	105	102	.	.	103
CN(C)C(=O)c1cccc(-c2ccc([C@@H]3[C@@H](CO)N4CCCCN(C(=O)C5CCC5)C[C@@H]34)cc2)c1	.	.	.	/	/	/	/
Cc1noc(C)c1NC(=O)N(C)C[C@@H]1Oc2c(NS(=O)(=O)c3ccccc3)cccc2C(=O)N([C@H](C)CO)C[C@@H]1C	.	.	.	/	/	/	/
CC(C)C#Cc1ccc([C@@H]2[C@H](CO)N3CCCCN(S(=O)(=O)Cc4ccccc4)C[C@@H]23)cc1	.	.	102	104	.	47	105
COc1ccc(CN(C)C[C@H]2OCCCC[C@@H](C)Oc3ccc(NC(=O)Nc4ccc(OC)cc4)cc3C(=O)N([C@@H](C)CO)C[C@@H]2C)cc1	.	/	.	/	/	/	/
SMILES	Pf Dd2 inh	C diff growth	T cruzi growth-1	T cruzi growth-2	T cruzi growth-3	3T3 cytotox	3T3 cytotox 2
C[C@@H]1CN([C@@H](C)CO)C(=O)c2cccc(NC(=O)Nc3ccc(C(F)(F)F)cc3)c2O[C@@H]1CN(C)C(=O)Nc1cccc2ccccc12	.	.	.	/	/	/	/
O=C(C[C@@H]1CC[C@@H]2[C@H](COC[C@@H](O)CN2Cc2ccccc2)O1)NCc1ccccc1Cl	.	/	100	.	.	.	.
O=C(C[C@@H]1CC[C@H]2[C@@H](COC[C@@H](O)CN2Cc2nccs2)O1)NCc1ccc(Oc2ccccc2)cc1	.	.	/	/	/	/	/
CC(C)CC#Cc1ccc2c(c1)O[C@@H](CN(C)C(=O)C1CCC1)[C@H](C)CN([C@@H](C)CO)S2(=O)=O	.	.	106	97	104	.	42
C[C@H]1CN([C@@H](C)CO)S(=O)(=O)c2ccc(-c3cccnc3)cc2O[C@@H]1CN(C)Cc1ccncc1	.	.	?	100.8	.	.	27.5
CCc1cnc(N2[C@H](C#N)[C@H](c3ccc(C#CCC4CCCC4)cc3)[C@H]2CO)s1	.	.	.	/	/	/	/
CCCC#Cc1ccc([C@H]2[C@H]3CN(Cc4cccnc4)CCCCN3[C@H]2CO)cc1	.	.	.	/	/	/	/
CC(C)NC(=O)N1CCCCN2[C@H](CO)[C@H](c3ccc(C4=CCCC4)cc3)[C@@H]2C1	.	.	117	113	106	.	.
CN(C)CC#Cc1ccc([C@H]2[C@@H](CO)N3CCCCN(C(=O)Nc4ccccc4F)C[C@@H]23)cc1	.	.	.	/	/	/	/

Screens (PubChem BioAssay)
